# The entries come from a sample that favours hits as a whole.
# L3MBTL1 block: blocks human L3MBTL1 | Q9Y468 | Potency, µM (doses to about 57.1 µM), for the others: at the highest dose activity, negative = inhibition, most hits filed as inhibitors | 0.66% of 230,000 active | AlphaScreen L3MBTL1–H3K9me1 peptide binding; further: nearly all actives have a fitted effect of over 60% in size
# Target sequence (Q9Y468 whole entry, looked up): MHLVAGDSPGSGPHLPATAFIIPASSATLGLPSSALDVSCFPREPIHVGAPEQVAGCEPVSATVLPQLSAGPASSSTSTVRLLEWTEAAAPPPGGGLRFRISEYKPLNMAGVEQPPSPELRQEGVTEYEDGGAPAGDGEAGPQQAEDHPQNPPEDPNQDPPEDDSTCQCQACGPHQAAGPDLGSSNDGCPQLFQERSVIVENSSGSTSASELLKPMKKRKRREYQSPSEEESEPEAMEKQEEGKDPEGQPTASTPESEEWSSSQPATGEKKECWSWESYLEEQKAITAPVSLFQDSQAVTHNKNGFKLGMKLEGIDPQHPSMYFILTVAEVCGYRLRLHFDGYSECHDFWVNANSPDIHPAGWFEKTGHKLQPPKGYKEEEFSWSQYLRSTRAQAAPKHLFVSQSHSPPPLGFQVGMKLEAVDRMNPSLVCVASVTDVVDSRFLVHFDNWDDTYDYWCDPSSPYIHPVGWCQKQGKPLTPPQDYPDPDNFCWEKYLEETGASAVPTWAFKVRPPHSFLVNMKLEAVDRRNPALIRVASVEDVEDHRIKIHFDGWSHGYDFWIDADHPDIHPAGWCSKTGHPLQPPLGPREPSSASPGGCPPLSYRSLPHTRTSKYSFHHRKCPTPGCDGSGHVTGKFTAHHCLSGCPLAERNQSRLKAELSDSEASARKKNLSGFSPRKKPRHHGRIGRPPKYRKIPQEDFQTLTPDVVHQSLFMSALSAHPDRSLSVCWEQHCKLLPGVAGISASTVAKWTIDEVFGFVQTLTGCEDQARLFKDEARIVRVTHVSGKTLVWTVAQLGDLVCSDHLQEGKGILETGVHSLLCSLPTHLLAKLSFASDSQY
#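 Displacement of a biotinylated histone H3(1-15) peptide monomethylated at Lys9 (75 nM) from L3MBTL1 (50 nM) was measured by AlphaScreen after a 30 min room-temperature compound incubation; cefsulodin titration served as intraplate control.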
# RECQ1 inh-1: blocks DNA unwinding by human RECQ1. P46063. RECQ1 DNA unwinding, red fluorescence kinetic read. Potency, µM (top dose mostly 57.3 µM), inactives show at the top dose activity, negative = inhibition, hits mostly inhibitors. 0.54% of 240,000 active;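 further: plate controls were vehicle for no effect and no enzyme for full effect; nearly all actives have a fitted effect of over 30% in size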
#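 RECQ1T1 50 nM; forked duplex (20 bp + 30-nt ss tails) 200 nM, ATP 2 mM final; pH 8.0, 2 mM MgCl2, 2.5 ug/ml poly(dI-dC); 15 min compound preincubation; discontinuous kinetic read over 2 h at RT.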
# APE1 inh: APE1 (human) endonuclease inhibition; Potency, µM (titrated, usually from 65.8 µM), for inactives: at the top dose activity change, negative = inhibition, actives largely listed as inhibitors; P27695; recombinant APE1, TAMRA/BHQ-2 abasic DNA cleavage fluorescence; 0.35% of 350,000 active;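 further: plate controls were vehicle for no effect and reference inhibitor for full effect; nearly all actives have a fitted effect of over 55% in size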
#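 Incision of a quenched TAMRA/BHQ-2 THF abasic-site duplex (50 nM) by 0.75 nM APE1, after 15 min compound preincubation, measured as fluorescence increase over three 60 s reads. Values normalized to buffer, DMSO and NSC13755 control wells.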
# TDP1 block: TDP1 (human) enzyme inhibition; Q9NUW8; recombinant TDP1, AlphaScreen DNA substrate cleavage; Potency, µM (top dose mostly 130 µM), inactives show top-dose activity change, negative = inhibition, hits mostly inhibitors; 0.28% of 350,000 active; AID 485290; further: nearly all actives have a fitted effect of over 40% in size
#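 Tdp1 1 nM final; 15 min RT w/ cpd; substrate 15 nM, 5 min; beads 10 ug/ml, 10 min; AlphaScreen read. Neg ctrl: no enzyme.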
# BLM inh-1: inhibitors of human Bloom syndrome helicase BLM; P54132; recombinant BLM DNA unwinding, fluorescence dequenching; Potency, µM (titrated, usually from 56.1 µM), for inactives: at the top dose activity change, negative = inhibition, hits mostly inhibitors; 0.2% of 350,000 active; AID 2528;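 further: plate controls were vehicle for no effect and no enzyme for full effect; nearly all actives have a fitted effect of over 35% in size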
# JMJD2E inh: inhibitors of human JMJD2E histone demethylase; B2RXH2; JMJD2E catalytic domain, FDH-coupled NADH fluorescence (FDH is formaldehyde dehydrogenase); Potency, µM (top dose mostly 57.1 µM), inactives show at the highest dose activity change, negative = inhibition, most hits filed as inhibitors; 1.6% of 230,000 active; AID 2147; active means well fitted inhibition curve with a large enough effect, not every such curve was filed as active; inconclusive means small, poorly fitted or top-dose-only effect, or another doubt; inactive means no such curve, though single readings can be large or run the other way;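 further: 0% = wells with enzyme and -100% = buffer wells without enzyme; nearly all actives have a fitted effect of over 50% in size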
# BLM inh-2: confirmation of inhibitors of human Bloom syndrome helicase BLM. shares compounds with BLM inh-1. BLM DNA unwinding, fluorescence quenching, biochemical. Potency, µM, for the others: max response, negative = inhibition, most hits filed as inhibitors. 40% of 220 active;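 further: strand separation dequenches TAMRA so unwinding raises red fluorescence; series mostly up to about 69 µM; nearly all actives have a fitted effect of over 45% in size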
# RECQ1 inh conf: confirmation of human RECQ1 helicase inhibitors | shares compounds with RECQ1 inh-1 | RECQ1 helicase DNA unwinding, fluorescence | Potency, µM (titrated, usually from 229 µM), inactives show at the highest dose activity change, negative = inhibition, usual class: inhibitors | 28% of 610 active | AID 2708; further: nearly all actives have a fitted effect of over 45% in size
# ADP FP counter: displaces ADP in a fluorescence polarization counter-screen for RECQ1 hits; AID 2711; shares compounds with RECQ1 inh-1; ADP fluorescence polarization displacement counterscreen; Potency, µM (series often up to 228 µM), without a hit: at the top dose activity change, negative = inhibition, actives largely listed as inhibitors; 27% of 530 active; further: nearly all actives have a fitted effect of over 45% in size
# RECQ1 inh-2: blocks human RECQ1 DNA unwinding. shares compounds with RECQ1 inh-1. recombinant RECQ1 DNA unwinding, red fluorescence. Potency, µM (top dose mostly 119 µM), without a hit: top-dose activity, negative = inhibition, most hits filed as inhibitors. 15% of 1,100 active; further: nearly all actives have a fitted effect of over 50% in size
# * marks the source's active call; other numbers are inactive results; i = inactive; ? = inconclusive; nt = no result shown; [ ] = dose if it differs, or a comment. Unless noted, the call rests on the fitted dose curve; in most records, active means well fitted curve in the direction sought with a large enough effect; inconclusive means small, poorly fitted or top-dose-only effect, or another doubt; inactive means no such curve, though single readings can be large; an effect the other way counts as inactive or inconclusive. Unless noted, on the % scale 0 is the no-effect control and ±100 the full control effect; potency means the concentration at half of the fitted maximal effect.
SMILES,L3MBTL1 block,RECQ1 inh-1,APE1 inh,TDP1 block,BLM inh-1,JMJD2E inh,BLM inh-2,others
O=c1c(-c2cc(F)cc(F)c2)nc2cnc(N3CCNCC3)nc2n1Cc1ccc(F)cc1,nt,?,?,nt,35.5µM*,nt,?,RECQ1 inh-2=?
COC(=O)c1ccc(CSc2nc3scc(-c4cccs4)c3c(=O)[nH]2)o1,?,-26.2%,-7.8%,2.1%,25.1µM*,0.5%,?,
CC(C)CCC(CCN1CCOCC1)c1ccc2c(c1)OCO2 (centres undefined),-1.2%,-7.6%,-2.0%,-3.2%,-12.7%,?,nt,
Cc1ccc(-c2nc3c(c(SCC(=O)Nc4cccc(C(=O)O)c4)n2)Cc2cccc(C)c2O3)cc1,5.62µM*,nt,1.89µM*,nt,4.47µM*,nt,13.6µM*,RECQ1 inh conf=6.46µM*
COc1ccccc1-n1cnc2c(c1=O)c1nc3ccccc3nc1n2-c1ccc(C)cc1,34.8%,-4.6%,4.5%,2.7%,10µM*,-5.2%,-0.9%,
CCOc1ccc(C(=O)Nc2ccc(-c3nc4ccccc4[nH]3)cc2)cc1[N+](=O)[O-],-5.3%,7.94µM*,0.1%,nt,-15.0%,-1.9%,?,RECQ1 inh conf=?;RECQ1 inh-2=?
Cc1ccccc1OCC(=O)NCC(=O)OCc1ccc2ccccc2c1,nt,nt,nt,3.2%,nt,nt,nt,
Cc1nc(-c2ccc(C(=O)Nc3cc(S(N)(=O)=O)ccc3C)cc2)cs1,-7.3%,nt,28.8%,-5.7%,7.08µM*,nt,6.46µM*,
O=C(c1cc(-c2ccco2)nc2ccccc12)N1CCN(Cc2ccccc2)CC1,-6.6%,nt,-5.9%,1.7%[56.1 µM],nt,nt,nt,
O=C(O)C1Nc2c(O)cccc2C2C=CCC12 (centres undefined),1µM*,3.98µM*,3.55µM*,nt,4.47µM*,17.8µM*,5.41µM*,RECQ1 inh conf=?
CCOc1ccc2nc3cc(NCc4ccc(OC)cc4)ccc3c(N)c2c1,nt,nt,-22.2%,nt,14.1µM*,nt,7.25µM*,
O=C1N/C(=N\S(=O)(=O)Cc2ccccc2)S/C1=C/c1cc([N+](=O)[O-])ccc1O,-18.2%,13.0%,-1.5%,-2.9%,-6.4%,-4.7%,nt,RECQ1 inh conf=19.6%;ADP FP counter=-2.3%
Cn1ccc2cc(-c3ccc4ncnc(NCc5cccnc5)c4c3)ccc21,-10.1%,nt,27.0%,nt,nt,nt,nt,
Cc1[nH]c2ccccc2c1/C=N/NC(=O)c1cccc([N+](=O)[O-])c1,2.1%,1.58µM*,-11.1%,4.9%,-8.2%,3.4%,?,RECQ1 inh conf=?;ADP FP counter=41.2%[91.9 µM]
Cc1ccc(/C=C2\Oc3c(ccc(O)c3CN3CCN(CCO)CC3)C2=O)cc1,nt,-15.6%,9.2%,5.3%,-8.0%,?,nt,
Cc1ccc(SCC(=O)c2ccc(CC(=O)O)s2)cc1,?,25.1µM*,-12.1%,nt,25.1µM*,-10.0%,?,RECQ1 inh-2=6.5%
O=C(NCCCc1nc2ccccc2n1CCCOc1ccccc1)C1CCCCC1,nt,nt,nt,1.7%,nt,nt,nt,
COc1ccc(CN2C(=O)c3ccccc3C2C(=O)NC2CCCC2)c(OC)c1 (centres undefined),4.5%,-17.3%,-0.3%,5.2%,-4.1%,8.1%,nt,
CCOC(=O)C1=C(O)/C(=C/c2cc(OC)c(O)c(OC)c2)SC1=Nc1ccc(OC)cc1,-5.5%,14.1µM*,?,-2.7%,-5.7%,1.4%,nt,RECQ1 inh-2=?
CC(C)N(C(=O)Nc1ccc2nsnc2c1)C(C)C,-75.8%,i,3.7%,5.1%,5.62µM*,1.0%,?,
O=C(O)CSc1cc(C(=O)c2ccccc2O)cn2c(=O)c3c(-c4ccccc4)csc3nc12,-10.2%,-22.4%,-8.0%,?,28.2µM*,0.5%,?,
Cc1ccc(S(=O)(=O)Nc2ccc(N3CCOCC3)nc2)cc1,-5.6%,i,-0.5%,-1.8%,-19.1%,7.3%,nt,
C=CCn1c(SCC(N)=O)nnc1-c1ccccc1O,-3.3%,-2.8%,10.8%,-5.9%,-4.9%,0.0%,nt,
Cc1cccc(NC(=O)C2C(c3ccccc3)C2(Cl)Cl)c1 (centres undefined),22.8%,?,-3.3%,-3.6%,-7.9%,4.0%,nt,RECQ1 inh-2=-14.2%
C=C(C)C(=O)Nc1cccc(C2=NOC3(C2)C[C@@H](C(N)=O)N(C(=O)c2cc([N+](=O)[O-])cc([N+](=O)[O-])c2)C3)c1 (some centres undefined),nt,-21.3%,7.2%,nt,-1.8%,2.0%,nt,
SMILES,L3MBTL1 block,RECQ1 inh-1,APE1 inh,TDP1 block,BLM inh-1,JMJD2E inh,BLM inh-2,others
O=C(NCc1ccco1)c1c2c(nc3ccccc13)CCC2,?,28.2µM*,?,nt,17.8µM*,?,?,RECQ1 inh-2=?
CCOc1ccccc1CNc1ccc(O)cc1,?,20µM*,-19.3%,5.4%,28.2µM*,-13.8%,-9.2%,RECQ1 inh conf=9.9%[114 µM];ADP FP counter=56.2µM*;RECQ1 inh-2=1.3%
COc1ccc(Br)cc1CNc1ccc(O)cc1,?,28.2µM*,-9.3%,12.4%,20µM*,?,-2.9%,RECQ1 inh-2=-12.3%
O=c1oc(-c2ccccc2)nc2sc3c(c12)CCC3,12.6µM*,2.4%,1.2%,nt,14.1µM*,-10.9%,?,
c1csc(-c2nc(N3CCN(Cc4ccc5c(c4)OCCO5)CC3)c3ccccc3n2)c1,nt,nt,nt,3.0%,nt,nt,nt,
CCCCn1c(=O)[nH]c2nc3cc(N)ccc3nc2c1=O,-5.3%,-8.5%,13.2%,7.9%,5.62µM*,-2.9%,?,
CCOc1ccccc1Nc1nnc(SCC(=O)NC(Cc2c[nH]c3ccccc23)C(=O)O)s1 (centres undefined),-8.9%,0.4%,-1.1%,1.2%,-10.9%,-6.5%,nt,RECQ1 inh conf=-3.0%;ADP FP counter=?
O=C(O)CC/C(=C\c1ccc(N2CCCC2)c([N+](=O)[O-])c1)c1nc2ccccc2s1,-25.7%,?,?,nt,?,8.1%,nt,RECQ1 inh-2=?
Cc1nc2cc(-c3ccsc3-n3c(C)ccc3C)[nH]n2c(=O)c1Cl,nt,2.82µM*,?,nt,15.8µM*,?,?,RECQ1 inh conf=39.8µM*;ADP FP counter=31.6µM*;RECQ1 inh-2=?
CCOC(=O)c1sc2nc3c(SCC(=O)O)cc(C(=O)c4cc(F)ccc4O)cn3c(=O)c2c1C,-21.7%,?,8.91µM*,35.5µM*,22.4µM*,?,32.4µM*,RECQ1 inh-2=6.9%

# From PubChem
